# Experimental data taken from article PMC7862700, “An all-to-all approach to the identification of sequence-specific readers for epigenetic DNA modifications on cytosine”.
# Key:
# Experiment in all cases: DAPPL (digital affinity profiling via proximity ligation, sequencing); 10 mM Tris-HCl pH 7.5, 50 mM NaCl, 1 mM DTT, 4% glycerol, room temperature, 30 min; GST-TFs on glutathione beads, 16-mer random dsDNA library, 0.1% formaldehyde crosslink after washing; high values mean tight binding
# Conditions in all cases: protein: recombinant; tags: N-terminal GST; dsDNA, one strand shown
# ELK1 = target: T1, ELK1 (Homo sapiens, UniProt P19419 1-428)
# T1 sequence: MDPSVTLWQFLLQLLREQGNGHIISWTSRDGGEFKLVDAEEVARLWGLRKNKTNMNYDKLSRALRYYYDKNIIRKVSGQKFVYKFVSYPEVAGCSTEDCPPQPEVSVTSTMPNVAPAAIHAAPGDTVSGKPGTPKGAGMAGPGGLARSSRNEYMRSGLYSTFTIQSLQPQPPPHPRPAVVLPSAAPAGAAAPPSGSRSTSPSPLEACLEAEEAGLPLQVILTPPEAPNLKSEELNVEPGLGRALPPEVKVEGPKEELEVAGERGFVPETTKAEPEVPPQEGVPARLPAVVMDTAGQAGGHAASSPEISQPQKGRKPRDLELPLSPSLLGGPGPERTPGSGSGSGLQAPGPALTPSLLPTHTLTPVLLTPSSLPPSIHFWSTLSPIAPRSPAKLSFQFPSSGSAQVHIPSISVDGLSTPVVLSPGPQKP
# In short: (§1)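 Pools were built from human transcription factors expressed in yeast as GST fusions, captured on glutathione beads and DNA-barcoded, along with a tag-only sample. Incubation with 200 nmole of a 16-mer random double-stranded DNA library lasted 30 min at room temperature in Tris/NaCl/DTT/glycerol buffer, and was followed by washing, 0.1% formaldehyde crosslinking, proximity ligation, PCR amplification and Illumina NextSeq500 sequencing. Binding signal is the quotient of each hexamer's read frequency for a factor and its frequency for the tag-only sample.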
# GABPA = target: T2, GABPA (Homo sapiens, UniProt Q06546 1-454)
# T2 sequence: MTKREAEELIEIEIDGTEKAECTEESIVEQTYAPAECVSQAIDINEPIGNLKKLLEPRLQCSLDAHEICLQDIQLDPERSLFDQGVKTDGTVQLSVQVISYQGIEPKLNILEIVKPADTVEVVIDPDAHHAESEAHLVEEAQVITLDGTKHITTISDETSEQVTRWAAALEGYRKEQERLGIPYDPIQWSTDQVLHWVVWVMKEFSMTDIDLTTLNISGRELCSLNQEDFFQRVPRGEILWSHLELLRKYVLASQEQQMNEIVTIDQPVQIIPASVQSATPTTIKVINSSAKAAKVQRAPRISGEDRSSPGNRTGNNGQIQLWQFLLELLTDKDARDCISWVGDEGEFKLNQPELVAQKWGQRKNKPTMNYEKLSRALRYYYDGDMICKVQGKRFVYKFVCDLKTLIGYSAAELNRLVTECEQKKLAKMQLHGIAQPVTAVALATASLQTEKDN
# In short: as §1
# ERG = target: T3, ERG (Homo sapiens, UniProt P11308 1-479)
# T3 sequence: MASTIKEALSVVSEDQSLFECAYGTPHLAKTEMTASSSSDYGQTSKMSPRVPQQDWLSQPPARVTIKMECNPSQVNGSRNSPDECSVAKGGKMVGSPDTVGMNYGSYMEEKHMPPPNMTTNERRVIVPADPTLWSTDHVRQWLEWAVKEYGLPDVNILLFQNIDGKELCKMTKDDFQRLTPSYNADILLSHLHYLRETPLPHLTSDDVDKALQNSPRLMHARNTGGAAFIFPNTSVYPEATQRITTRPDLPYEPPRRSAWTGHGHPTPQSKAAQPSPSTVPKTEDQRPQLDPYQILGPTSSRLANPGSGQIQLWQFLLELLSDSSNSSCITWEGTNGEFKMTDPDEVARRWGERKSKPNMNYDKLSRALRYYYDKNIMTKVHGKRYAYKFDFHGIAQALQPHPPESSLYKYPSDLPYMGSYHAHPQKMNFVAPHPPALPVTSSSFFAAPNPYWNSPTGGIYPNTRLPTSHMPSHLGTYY
# In short: as §1
# ELF1 = ELF1 (Homo sapiens, UniProt P32519 1-619)
# In short: as §1
# EHF = target: T4, EHF (Homo sapiens, UniProt Q9NZC4 1-300)
# T4 sequence: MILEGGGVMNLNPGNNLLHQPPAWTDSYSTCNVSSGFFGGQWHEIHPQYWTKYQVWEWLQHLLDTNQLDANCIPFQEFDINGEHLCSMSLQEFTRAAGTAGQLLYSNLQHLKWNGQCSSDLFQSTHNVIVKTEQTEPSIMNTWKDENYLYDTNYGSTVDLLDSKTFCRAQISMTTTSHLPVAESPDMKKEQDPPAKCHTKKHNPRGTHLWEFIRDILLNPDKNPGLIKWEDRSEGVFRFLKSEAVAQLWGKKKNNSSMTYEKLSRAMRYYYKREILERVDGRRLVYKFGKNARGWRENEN
# In short: as §1
# SPI1 = SPI1 (Homo sapiens, UniProt P17947 1-270)
# In short: as §1
# FEV = target: T5, FEV (Homo sapiens, UniProt Q99581 1-238)
# T5 sequence: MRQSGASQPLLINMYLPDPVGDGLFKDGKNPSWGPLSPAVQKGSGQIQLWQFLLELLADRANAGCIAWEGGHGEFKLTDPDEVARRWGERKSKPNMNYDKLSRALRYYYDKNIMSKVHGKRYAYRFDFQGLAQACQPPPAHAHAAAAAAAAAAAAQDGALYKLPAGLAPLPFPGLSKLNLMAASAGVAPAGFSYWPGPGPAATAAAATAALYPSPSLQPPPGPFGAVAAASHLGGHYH
# In short: as §1
# ETV5 = ETV5 (Homo sapiens, UniProt P41161 1-510)
# In short: as §1
# ELF4 = ELF4 (Homo sapiens, UniProt Q99607 1-663)
# In short: as §1
# ELF3 = target: T6, ELF3 (Homo sapiens, UniProt P78545 1-371)
# T6 sequence: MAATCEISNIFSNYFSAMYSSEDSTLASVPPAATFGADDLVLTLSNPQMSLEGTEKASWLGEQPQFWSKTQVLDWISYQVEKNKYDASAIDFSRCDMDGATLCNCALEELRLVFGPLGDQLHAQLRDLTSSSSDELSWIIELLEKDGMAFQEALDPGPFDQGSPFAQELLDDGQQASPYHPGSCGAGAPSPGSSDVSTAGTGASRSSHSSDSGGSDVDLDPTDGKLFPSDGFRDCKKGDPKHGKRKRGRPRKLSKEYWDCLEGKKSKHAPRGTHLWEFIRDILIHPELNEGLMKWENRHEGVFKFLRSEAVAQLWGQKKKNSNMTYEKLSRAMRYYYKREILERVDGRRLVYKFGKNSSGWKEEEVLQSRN
# In short: as §1
# ETV1 = ETV1 (Homo sapiens, UniProt P50549 1-477)
# In short: as §1
# ERF = target: T7, ERF (Homo sapiens, UniProt P50548 1-548)
# T7 sequence: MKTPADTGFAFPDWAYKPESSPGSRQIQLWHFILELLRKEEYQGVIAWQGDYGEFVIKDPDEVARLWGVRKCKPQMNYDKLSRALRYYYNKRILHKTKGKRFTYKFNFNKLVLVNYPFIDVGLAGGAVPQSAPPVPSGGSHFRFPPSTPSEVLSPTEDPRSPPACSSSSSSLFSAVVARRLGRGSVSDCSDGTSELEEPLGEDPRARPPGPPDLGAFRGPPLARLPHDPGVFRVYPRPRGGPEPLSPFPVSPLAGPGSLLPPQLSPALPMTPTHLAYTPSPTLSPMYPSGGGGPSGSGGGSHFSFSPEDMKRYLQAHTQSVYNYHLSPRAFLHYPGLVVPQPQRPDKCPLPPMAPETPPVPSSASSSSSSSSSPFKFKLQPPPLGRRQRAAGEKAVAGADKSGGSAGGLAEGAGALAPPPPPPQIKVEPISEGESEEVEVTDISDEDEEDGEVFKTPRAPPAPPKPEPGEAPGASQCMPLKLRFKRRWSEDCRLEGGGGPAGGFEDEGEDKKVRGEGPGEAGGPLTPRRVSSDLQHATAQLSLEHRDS
# In short: as §1
# ETV3L = target: T8, ETV3L (Homo sapiens, UniProt Q6ZN32 1-361)
# T8 sequence: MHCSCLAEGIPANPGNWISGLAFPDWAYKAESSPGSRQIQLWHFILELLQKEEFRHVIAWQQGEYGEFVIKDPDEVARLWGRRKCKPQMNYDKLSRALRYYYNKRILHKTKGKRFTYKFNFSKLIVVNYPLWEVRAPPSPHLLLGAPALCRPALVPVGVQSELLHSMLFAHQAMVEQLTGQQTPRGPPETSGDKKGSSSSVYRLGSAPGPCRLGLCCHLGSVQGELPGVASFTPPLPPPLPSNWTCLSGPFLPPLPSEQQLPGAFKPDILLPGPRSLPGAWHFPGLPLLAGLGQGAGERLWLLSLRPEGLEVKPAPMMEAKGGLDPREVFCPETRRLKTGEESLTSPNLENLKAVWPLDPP
# In short: as §1
# ETS2 = target: T9, ETS2 (Homo sapiens, UniProt P15036 1-469)
# T9 sequence: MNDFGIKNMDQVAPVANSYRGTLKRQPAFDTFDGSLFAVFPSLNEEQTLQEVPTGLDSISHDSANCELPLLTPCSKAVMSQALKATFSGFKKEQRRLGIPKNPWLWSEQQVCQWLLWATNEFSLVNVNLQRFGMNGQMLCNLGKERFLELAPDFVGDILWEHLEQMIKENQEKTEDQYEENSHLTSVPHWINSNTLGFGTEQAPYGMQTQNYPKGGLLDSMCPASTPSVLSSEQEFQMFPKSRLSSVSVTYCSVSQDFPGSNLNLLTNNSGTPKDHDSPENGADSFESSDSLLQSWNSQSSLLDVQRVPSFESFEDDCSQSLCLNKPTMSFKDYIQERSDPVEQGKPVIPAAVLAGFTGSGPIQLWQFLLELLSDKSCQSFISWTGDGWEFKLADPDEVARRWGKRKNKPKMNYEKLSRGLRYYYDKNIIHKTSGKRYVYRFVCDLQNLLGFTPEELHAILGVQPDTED
# In short: as §1
# SPDEF = target: T10, SPDEF (Homo sapiens, UniProt O95238 1-335)
# T10 sequence: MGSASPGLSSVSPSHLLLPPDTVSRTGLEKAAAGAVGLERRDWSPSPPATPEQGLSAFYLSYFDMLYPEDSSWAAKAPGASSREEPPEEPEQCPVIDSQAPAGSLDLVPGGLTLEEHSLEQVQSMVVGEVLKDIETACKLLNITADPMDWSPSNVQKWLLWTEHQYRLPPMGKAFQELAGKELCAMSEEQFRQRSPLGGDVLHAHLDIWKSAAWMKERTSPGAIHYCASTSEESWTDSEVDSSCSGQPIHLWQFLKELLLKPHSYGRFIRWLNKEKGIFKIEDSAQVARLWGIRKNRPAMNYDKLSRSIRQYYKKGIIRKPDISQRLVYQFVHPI
# In short: as §1
# ETV7 = target: T11, ETV7 (Homo sapiens, UniProt Q9Y603 1-341)
# T11 sequence: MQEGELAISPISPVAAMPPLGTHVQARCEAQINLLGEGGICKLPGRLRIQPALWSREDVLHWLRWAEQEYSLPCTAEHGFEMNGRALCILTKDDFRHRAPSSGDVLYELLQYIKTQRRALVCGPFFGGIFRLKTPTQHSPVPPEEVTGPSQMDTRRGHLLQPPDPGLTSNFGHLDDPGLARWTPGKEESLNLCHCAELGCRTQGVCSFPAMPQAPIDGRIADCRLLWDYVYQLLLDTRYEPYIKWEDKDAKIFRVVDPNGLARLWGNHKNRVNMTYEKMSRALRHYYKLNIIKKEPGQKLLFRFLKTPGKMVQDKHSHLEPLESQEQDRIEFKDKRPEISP
# In short: as §1
# ETV3 = target: T12, ETV3 (Homo sapiens, UniProt P41162-2 1-143)
# T12 sequence: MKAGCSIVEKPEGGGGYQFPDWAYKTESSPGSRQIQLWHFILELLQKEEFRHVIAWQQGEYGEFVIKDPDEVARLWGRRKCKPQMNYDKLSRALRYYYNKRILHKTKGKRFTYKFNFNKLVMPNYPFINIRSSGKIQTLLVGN
# In short: as §1
# ETV6 = ETV6 (Homo sapiens, UniProt P41212 1-452)
# In short: as §1
# Chain of ELF4 (Q99607 whole entry): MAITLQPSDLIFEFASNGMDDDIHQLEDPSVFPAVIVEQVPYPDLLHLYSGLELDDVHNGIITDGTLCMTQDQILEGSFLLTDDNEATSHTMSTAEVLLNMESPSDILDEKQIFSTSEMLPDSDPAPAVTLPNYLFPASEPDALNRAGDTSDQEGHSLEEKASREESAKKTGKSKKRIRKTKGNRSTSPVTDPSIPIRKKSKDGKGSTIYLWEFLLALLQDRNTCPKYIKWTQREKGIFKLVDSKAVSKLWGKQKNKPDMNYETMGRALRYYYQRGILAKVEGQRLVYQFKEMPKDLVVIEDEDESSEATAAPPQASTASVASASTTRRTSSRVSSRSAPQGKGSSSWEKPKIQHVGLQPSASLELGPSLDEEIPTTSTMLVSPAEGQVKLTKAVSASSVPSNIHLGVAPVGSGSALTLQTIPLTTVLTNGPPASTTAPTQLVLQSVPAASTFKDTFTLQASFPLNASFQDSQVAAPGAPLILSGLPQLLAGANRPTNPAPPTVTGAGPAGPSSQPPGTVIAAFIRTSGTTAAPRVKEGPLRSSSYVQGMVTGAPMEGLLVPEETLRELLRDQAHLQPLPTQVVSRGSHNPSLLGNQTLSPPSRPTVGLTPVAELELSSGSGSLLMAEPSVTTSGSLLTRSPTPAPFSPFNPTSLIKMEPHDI
# Chain of ETV6 (P41212 whole entry): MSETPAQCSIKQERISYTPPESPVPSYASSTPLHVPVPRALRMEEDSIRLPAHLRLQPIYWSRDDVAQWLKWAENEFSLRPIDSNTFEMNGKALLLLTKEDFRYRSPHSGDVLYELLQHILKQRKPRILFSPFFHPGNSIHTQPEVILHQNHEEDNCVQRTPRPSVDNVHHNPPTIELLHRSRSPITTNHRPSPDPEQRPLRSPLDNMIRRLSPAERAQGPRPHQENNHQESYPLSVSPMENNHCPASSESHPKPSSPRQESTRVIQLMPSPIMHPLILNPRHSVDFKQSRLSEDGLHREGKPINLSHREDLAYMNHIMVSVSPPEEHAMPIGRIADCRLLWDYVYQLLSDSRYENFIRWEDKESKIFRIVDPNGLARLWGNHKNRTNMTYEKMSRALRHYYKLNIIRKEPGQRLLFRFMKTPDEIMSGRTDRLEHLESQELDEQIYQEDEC
# Chain of ELF1 (P32519 whole entry): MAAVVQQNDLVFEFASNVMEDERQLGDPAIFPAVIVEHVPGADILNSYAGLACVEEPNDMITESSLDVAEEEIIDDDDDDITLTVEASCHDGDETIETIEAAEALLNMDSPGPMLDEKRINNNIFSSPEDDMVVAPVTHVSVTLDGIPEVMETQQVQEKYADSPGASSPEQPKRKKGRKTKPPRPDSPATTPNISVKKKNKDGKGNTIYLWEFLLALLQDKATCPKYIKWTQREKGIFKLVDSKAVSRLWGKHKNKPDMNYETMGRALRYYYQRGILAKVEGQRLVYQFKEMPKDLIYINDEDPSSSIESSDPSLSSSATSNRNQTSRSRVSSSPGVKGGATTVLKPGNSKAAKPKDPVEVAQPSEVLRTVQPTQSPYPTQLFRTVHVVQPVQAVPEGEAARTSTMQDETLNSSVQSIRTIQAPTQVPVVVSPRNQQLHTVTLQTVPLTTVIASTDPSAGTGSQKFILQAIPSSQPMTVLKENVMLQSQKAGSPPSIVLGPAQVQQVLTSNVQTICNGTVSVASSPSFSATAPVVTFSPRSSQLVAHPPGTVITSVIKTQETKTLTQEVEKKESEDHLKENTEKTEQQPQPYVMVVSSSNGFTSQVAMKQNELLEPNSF
# Chain of ETV1 (P50549 whole entry): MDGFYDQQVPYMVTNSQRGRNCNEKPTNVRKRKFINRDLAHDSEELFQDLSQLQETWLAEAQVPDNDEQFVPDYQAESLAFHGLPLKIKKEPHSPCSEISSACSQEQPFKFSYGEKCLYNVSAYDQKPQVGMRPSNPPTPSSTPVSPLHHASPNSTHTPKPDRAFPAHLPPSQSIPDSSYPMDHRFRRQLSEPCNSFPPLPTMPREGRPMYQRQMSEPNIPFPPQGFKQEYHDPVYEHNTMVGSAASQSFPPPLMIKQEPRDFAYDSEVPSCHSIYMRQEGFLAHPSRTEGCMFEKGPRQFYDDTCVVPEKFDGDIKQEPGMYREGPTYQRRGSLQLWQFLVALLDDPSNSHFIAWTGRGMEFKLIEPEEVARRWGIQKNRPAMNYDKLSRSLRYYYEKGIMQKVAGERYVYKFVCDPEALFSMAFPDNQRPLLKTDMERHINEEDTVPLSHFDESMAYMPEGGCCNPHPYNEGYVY
# Chain of ETV5 (P41161 whole entry): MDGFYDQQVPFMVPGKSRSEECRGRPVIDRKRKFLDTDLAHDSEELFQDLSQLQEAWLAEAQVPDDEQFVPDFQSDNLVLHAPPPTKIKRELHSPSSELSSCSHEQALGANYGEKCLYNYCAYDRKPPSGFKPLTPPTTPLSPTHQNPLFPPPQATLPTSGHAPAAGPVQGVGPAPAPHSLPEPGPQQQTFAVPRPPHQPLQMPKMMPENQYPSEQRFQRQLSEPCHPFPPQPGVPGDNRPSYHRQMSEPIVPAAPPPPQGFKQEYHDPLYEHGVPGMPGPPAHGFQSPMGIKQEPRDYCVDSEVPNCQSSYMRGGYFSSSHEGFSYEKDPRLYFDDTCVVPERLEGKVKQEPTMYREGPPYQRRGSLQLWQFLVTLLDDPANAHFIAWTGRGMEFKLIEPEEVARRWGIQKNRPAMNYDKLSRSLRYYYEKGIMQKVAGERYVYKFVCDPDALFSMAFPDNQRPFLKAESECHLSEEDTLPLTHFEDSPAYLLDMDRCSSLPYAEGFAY
sequence,measurement,setting,value
ACGCCG,binding signal,ELK1,"1.11 fold enrichment (6-mer frequency, TF over GST control)"
same,binding signal,GABPA,"1.11 fold enrichment (6-mer frequency, TF over GST control)"
same,binding signal,ERG,"1.02 fold enrichment (6-mer frequency, TF over GST control)"
same,binding signal,ELF1,"1.13 fold enrichment (6-mer frequency, TF over GST control)"
same,binding signal,EHF,"1.14 fold enrichment (6-mer frequency, TF over GST control)"
same,binding signal,SPI1,"1.09 fold enrichment (6-mer frequency, TF over GST control)"
same,binding signal,FEV,"1.14 fold enrichment (6-mer frequency, TF over GST control)"
same,binding signal,ETV5,"1.12 fold enrichment (6-mer frequency, TF over GST control)"
same,binding signal,ELF4,"1.07 fold enrichment (6-mer frequency, TF over GST control)"
same,binding signal,ELF3,"1.15 fold enrichment (6-mer frequency, TF over GST control)"
same,binding signal,ETV1,"1.11 fold enrichment (6-mer frequency, TF over GST control)"
same,binding signal,ERF,"1.12 fold enrichment (6-mer frequency, TF over GST control)"
same,binding signal,ETV3L,"1.08 fold enrichment (6-mer frequency, TF over GST control)"
same,binding signal,ETS2,"1.01 fold enrichment (6-mer frequency, TF over GST control)"
same,binding signal,SPDEF,"1.04 fold enrichment (6-mer frequency, TF over GST control)"
same,binding signal,ETV7,"1.14 fold enrichment (6-mer frequency, TF over GST control)"
same,binding signal,ETV3,"1.05 fold enrichment (6-mer frequency, TF over GST control)"
same,binding signal,ETV6,"1.14 fold enrichment (6-mer frequency, TF over GST control)"
